Data on nine molecules can be found in PubChem BioAssay (EPA / NIEHS).

As usually defined, the AC50 is the midpoint of the concentration-response curve, whichever way the signal moves.

Read-out in test [1]: UDP glucuronosyltransferase (UGT1A6), UGT1A6 (gene 54578)
Description: LTEA_HepaRG_UGT1A6: Life Technologies and Expression Analysis (LTEA) Assay for UDP glucuronosyltransferase (UGT1A6) using HepaRG (AID 2283539). Particulars: mRNA level, 48 h; actives raise or lower the signal. A digest of the protocol:
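Measures mRNA change in HepaRG hepatic cells exposed 48 h to chemicals (eight-point, maximum 100 uM, 0.5% DMSO vehicle) in serum-free induction medium. Expression normalized to endogenous controls; DMSO served as negative control and baseline.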

Read-out in test [2]: Protein phosphatase 2A (PPP2R4), PTPA (gene 5524)
The test can be described thus: LTEA_HepaRG_PPP2R4: Life Technologies and Expression Analysis (LTEA) Assay for Protein phosphatase 2A (PPP2R4) using HepaRG (AID 2283522). Particulars: mRNA level, 48 h; actives raise or lower the signal. A digest of the protocol: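 Differentiated HepaRG cells in serum-free induction medium were exposed in duplicate for 48 h to eight concentrations, top 100 uM with half-log dilutions, in 0.5% DMSO. PPP2R4 mRNA was quantified by TaqMan qRT-PCR, normalized to ACTB, GAPDH and POLR2A.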

Read-out in test [3]: Phosphatase and tensin (PTEN), PTEN (gene 5728)
The test can be described thus: LTEA_HepaRG_PTEN: Life Technologies and Expression Analysis (LTEA) Assay for Phosphatase and tensin (PTEN) using HepaRG (AID 2283523). To be noted: mRNA level, 48 h; actives raise or lower the signal. A digest of the protocol: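 Read-out is PTEN transcript level by multiplexed TaqMan qRT-PCR after 48 h chemical treatment of human HepaRG cultures in serum-free induction medium. Concentrations spanned 100 uM downward in half-log steps, 0.5% DMSO throughout; activity fitted in both directions against vehicle.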

Read-out in test [4]: solute carrier (SLC22A1), SLC22A1 (gene 6580)
Description: LTEA_HepaRG_SLC22A1: Life Technologies and Expression Analysis (LTEA) Assay for solute carrier (SLC22A1) using HepaRG (AID 2283524). To be noted: mRNA level, 48 h; actives raise or lower the signal. A digest of the protocol: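 HepaRG (human liver line), 48 h dosing in serum-free induction medium; 8 conc., half-log down from 100 uM, 0.5% DMSO vehicle, duplicates. Endpoint: SLC22A1 mRNA, qRT-PCR, housekeeping-normalized; gain/loss fit vs DMSO.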

Read-out in test [5]: Pyruvate Dehydrogenase Kinase 4 (PDK4), PDK4 (gene 5166)
The test can be described thus: LTEA_HepaRG_PDK4: Life Technologies and Expression Analysis (LTEA) Assay for Pyruvate Dehydrogenase Kinase 4 (PDK4) using HepaRG (AID 2283525). Particulars: mRNA level, 48 h; actives raise or lower the signal. A digest of the protocol: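 In this multiplexed human HepaRG expression assay, cells are treated 48 h with test chemicals across an eight-point range starting at 100 uM. PDK4 mRNA changes, normalized to ACTB/GAPDH/POLR2A, are fitted in both directions relative to vehicle.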

Read-out in test [6]: NAD(P)H dehydrogenase [quinone] 1 (NQO1), NQO1 (gene 1728)
Description: LTEA_HepaRG_NQO1: Life Technologies and Expression Analysis (LTEA) Assay for NAD(P)H dehydrogenase [quinone] 1 (NQO1) using HepaRG (AID 2283526). Particulars: mRNA level, 48 h; actives raise or lower the signal. A digest of the protocol:
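Differentiated HepaRG cells, plated 48 h and then switched to serum-free induction medium, were exposed in duplicate for 48 h to 8-point half-log concentrations up to 100 uM in 0.5% DMSO. mRNA measured by qRT-PCR, normalized to ACTB, GAPDH, POLR2A; bidirectional fit versus DMSO.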

Read-out in test [7]: Nuclear factor erythroid 2-related factor 2 (Homo sapiens) (UniProt Q16236)
Description: LTEA_HepaRG_NFE2L2: Life Technologies and Expression Analysis (LTEA) Assay for Nuclear factor erythroid 2-related factor 2 (NFE2L2) Transcription Factor using HepaRG (AID 2283527). To be noted: mRNA level, 48 h; actives raise or lower the signal. A digest of the protocol:
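Transcript level of NFE2L2 is the read-out, measured by microfluidic TaqMan qRT-PCR and normalized to three housekeeping genes. Human HepaRG cultures received test chemical for 48 h at up to 100 uM in half-log steps. Gain or loss of signal is fitted relative to 0.5% DMSO.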

Read-out in test [8]: succinate dehydrogenase complex iron sulfur subunit B (SDHB), SDHB (gene 6390)
The test can be described thus: LTEA_HepaRG_SDHB: Life Technologies and Expression Analysis (LTEA) Assay for succinate dehydrogenase complex iron sulfur subunit B (SDHB) using HepaRG (AID 2283528). Particulars: mRNA level, 48 h; actives raise or lower the signal. A digest of the protocol:
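SDHB transcript level read by TaqMan qRT-PCR, housekeeping-normalised (ACTB, GAPDH, POLR2A), after 48 h chemical treatment of plated HepaRG cells; eight concentrations top 100 uM, half-log steps, 0.5% DMSO, duplicates; fitted both directions against DMSO.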

Read-out in test [9]: Signal transducer and activator of transcription 3 (Homo sapiens) (UniProt P40763)
The test can be described thus: LTEA_HepaRG_STAT3: Life Technologies and Expression Analysis (LTEA) Assay for Signal transducer and activator of transcription (STAT3) using HepaRG (AID 2283529). Particulars: mRNA level, 48 h; actives raise or lower the signal. A digest of the protocol: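 Read-out is STAT3 mRNA level by qRT-PCR, normalized to three housekeeping genes, in human HepaRG liver cells treated for 48 h. Concentrations ran from 100 uM downward in half-log steps; curves were fitted for gain or loss relative to 0.5% DMSO.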

Read-out in test [10]: solute carrier (SLCO1B1), SLCO1B1 (gene 10599)
The test can be described thus: LTEA_HepaRG_SLCO1B1: Life Technologies and Expression Analysis (LTEA) Assay for solute carrier (SLCO1B1) using HepaRG (AID 2283530). Particulars: mRNA level, 48 h; actives raise or lower the signal. A digest of the protocol:
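Human HepaRG cultures treated for 48 h with an eight-concentration half-log series topping at 100 uM; SLCO1B1 measured by qRT-PCR and fitted bidirectionally relative to DMSO.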

Read-out in test [11]: Transforming Growth Factor (TGFA), TGFA (gene 7039)
Description: LTEA_HepaRG_TGFA: Life Technologies and Expression Analysis (LTEA) Assay for Transforming Growth Factor (TGFA) using HepaRG (AID 2283532). To be noted: mRNA level, 48 h; actives raise or lower the signal. A digest of the protocol: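 HepaRG (human liver line), 48 h exposure, 8 conc. half-log down from 100 uM, 0.5% DMSO vehicle, duplicates; serum-free induction medium. TGFA mRNA by TaqMan qRT-PCR, ACTB/GAPDH/POLR2A normalization; gain/loss fit vs DMSO.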

Read-out in test [12]: Transforming Growth Factor (TGFB1), TGFB1 (gene 7040)
Description: LTEA_HepaRG_TGFB1: Life Technologies and Expression Analysis (LTEA) Assay for Transforming Growth Factor (TGFB1) Transporter using HepaRG (AID 2283533). To be noted: mRNA level, 48 h; actives raise or lower the signal. A digest of the protocol:
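Eight-point concentration-response (max 100 uM, half-log) in HepaRG under serum-free induction conditions, 48 h. TGFB1 mRNA by qRT-PCR, housekeeping-normalized.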

Read-out in a further test: TIMP1, TIMP1 (gene 7076)
Description: LTEA_HepaRG_TIMP1: Life Technologies and Expression Analysis (LTEA) Assay for TIMP1 using HepaRG (AID 2283534). Particulars: mRNA level, 48 h; actives raise or lower the signal. A digest of the protocol:
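TIMP1 induction or repression in HepaRG cells after 48 h chemical exposure (eight concentrations, highest 100 uM), assessed by normalized qRT-PCR with bidirectional fitting to DMSO controls.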

Read-out in test [13]: Tumor necrosis factor receptor 1 (TNFRSF1A), TNFRSF1A (gene 7132)
Description: LTEA_HepaRG_TNFRSF1A: Life Technologies and Expression Analysis (LTEA) Assay for Tumor necrosis factor receptor 1 (TNFRSF1A) using HepaRG (AID 2283535). Particulars: mRNA level, 48 h; actives raise or lower the signal. A digest of the protocol:
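Assay uses 48 h chemical treatment of differentiated HepaRG monolayers, tested in duplicate at eight concentrations from 100 uM downward in 0.5% DMSO. mRNA is normalized to ACTB, GAPDH and POLR2A, with induction or suppression fitted relative to vehicle.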

Read-out in test [14]: Thyroid Hormone Responsive (THRSP), THRSP (gene 7069)
The test can be described thus: LTEA_HepaRG_THRSP: Life Technologies and Expression Analysis (LTEA) Assay for Thyroid Hormone Responsive (THRSP) using HepaRG (AID 2283536). Particulars: mRNA level, 48 h; actives raise or lower the signal. A digest of the protocol:
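mRNA induction or loss relative to 0.5% DMSO vehicle was fitted bidirectionally across an eight-point curve whose highest exposure was 100 uM. Human HepaRG liver cells received chemicals in duplicate over 48 h before RNA extraction.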

Read-out in test [15]: UDP glucuronosyltransferase (UGT1A1), UGT1A1 (gene 54658)
The test can be described thus: LTEA_HepaRG_UGT1A1: Life Technologies and Expression Analysis (LTEA) Assay for UDP glucuronosyltransferase (UGT1A1) using HepaRG (AID 2283538). Particulars: mRNA level, 48 h; actives raise or lower the signal. A digest of the protocol:
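Differentiated human HepaRG cells in serum-free induction medium were exposed in duplicate for 48 h to eight half-log concentrations up to 100 uM in 0.5% DMSO. UGT1A1 mRNA was quantified by TaqMan qRT-PCR, normalized to ACTB, GAPDH and POLR2A, and fitted bidirectionally against DMSO.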

Read-out in test [16]: X-box binding protein 1 (XBP1), XBP1 (gene 7494)
The test can be described thus: LTEA_HepaRG_XBP1: Life Technologies and Expression Analysis (LTEA) Assay for X-box binding protein 1 (XBP1) using HepaRG (AID 2283540). Particulars: mRNA level, 48 h; actives raise or lower the signal. A digest of the protocol:
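Eight concentrations (half-log, highest 100 uM, 0.5% DMSO) tested in duplicate on HepaRG cells over 48 h in serum-free induction medium; qRT-PCR of XBP1 normalised to ACTB, GAPDH, POLR2A.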

The nature of test [17]: LTEA_HepaRG_LDH_cytotoxicity: Cytotoxicity Assessment in the Life Technologies and Expression Analysis (LTEA) Assay (AID 2283563; active means hit-call score of the fitted dose curve at least 0.9, where 1 is the maximum). A digest of the protocol:
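Spent-medium LDH after 48 h chemical exposure of HepaRG cells in serum-free induction medium; eight concentrations, half-log dilutions from 100 uM, duplicate wells, fitted upward relative to 0.5% DMSO.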

Test [18] can be described thus: ATG_XTT_Cytotoxicity: Cytotoxicity Assessment in the Attagene TRANS-FACTORIAL HepG2 Assay (AID 2283584; active means hit-call score of the fitted dose curve at least 0.9, where 1 is the maximum). A digest of the protocol: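 24 h chemical exposure of reporter-transfected HepG2; XTT signal loss vs DMSO indicates cytotoxicity.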

Records with an inconclusive call do not appear. Calls of active or inactive are those of the source. How the source made its calls, unless noted: active means hit-call score of the fitted dose curve at least 0.9, where 1 is the maximum; inactive means score below 0.9.

Chain of Signal transducer and activator of transcription 3 (Homo sapiens) (P40763 whole entry, looked up): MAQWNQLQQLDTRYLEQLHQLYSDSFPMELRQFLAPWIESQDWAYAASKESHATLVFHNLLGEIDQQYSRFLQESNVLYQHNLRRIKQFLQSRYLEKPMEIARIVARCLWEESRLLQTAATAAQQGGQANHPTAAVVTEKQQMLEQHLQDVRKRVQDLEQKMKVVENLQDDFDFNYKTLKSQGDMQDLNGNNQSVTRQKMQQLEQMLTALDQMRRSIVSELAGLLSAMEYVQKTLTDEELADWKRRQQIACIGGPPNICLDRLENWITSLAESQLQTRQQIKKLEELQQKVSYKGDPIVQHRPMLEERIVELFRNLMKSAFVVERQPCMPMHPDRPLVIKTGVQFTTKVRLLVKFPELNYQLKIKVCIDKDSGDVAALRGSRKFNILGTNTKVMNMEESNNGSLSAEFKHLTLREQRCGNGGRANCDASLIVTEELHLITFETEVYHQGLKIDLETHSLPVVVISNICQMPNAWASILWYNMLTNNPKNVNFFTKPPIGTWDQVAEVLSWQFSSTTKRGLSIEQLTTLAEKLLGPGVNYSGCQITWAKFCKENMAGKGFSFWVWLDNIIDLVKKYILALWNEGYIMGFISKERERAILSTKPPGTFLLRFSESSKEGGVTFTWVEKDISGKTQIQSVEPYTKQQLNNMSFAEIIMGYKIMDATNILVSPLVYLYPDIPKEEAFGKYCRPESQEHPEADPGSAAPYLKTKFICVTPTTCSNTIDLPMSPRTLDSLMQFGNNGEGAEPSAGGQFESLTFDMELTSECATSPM
Chain of Nuclear factor erythroid 2-related factor 2 (Homo sapiens) (Q16236 whole entry, looked up): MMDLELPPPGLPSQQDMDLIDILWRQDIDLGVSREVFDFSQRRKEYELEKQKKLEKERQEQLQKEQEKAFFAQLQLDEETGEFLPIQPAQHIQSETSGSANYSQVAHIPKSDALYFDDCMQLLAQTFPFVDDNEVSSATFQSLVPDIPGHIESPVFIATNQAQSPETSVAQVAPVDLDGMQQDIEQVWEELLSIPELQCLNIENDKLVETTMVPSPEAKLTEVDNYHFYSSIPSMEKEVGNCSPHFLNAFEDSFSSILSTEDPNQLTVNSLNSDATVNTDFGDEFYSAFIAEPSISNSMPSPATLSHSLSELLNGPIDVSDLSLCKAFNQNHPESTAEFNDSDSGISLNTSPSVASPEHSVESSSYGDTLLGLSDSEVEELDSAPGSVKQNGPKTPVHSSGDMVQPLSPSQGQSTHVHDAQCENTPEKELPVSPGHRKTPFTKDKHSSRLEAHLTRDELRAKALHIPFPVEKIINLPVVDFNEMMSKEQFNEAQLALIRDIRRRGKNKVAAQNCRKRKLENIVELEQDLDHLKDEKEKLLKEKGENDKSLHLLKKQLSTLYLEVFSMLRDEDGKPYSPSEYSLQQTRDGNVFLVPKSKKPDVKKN

For `CSC(C)(C)C=NO`, the molecule was classed as inactive in [1].
The same measure, in the same setting: then `Cc1ccc(N)cc1N`, with “inactive”.
With `CC(C)(C)OOC(C)(C)C`, the molecule was called inactive in test [2], in test [3], in test [4], in test [5], in [6] and in test [7]. Also, the outcome is “inactive” in [8]; “inactive” in test [9]; “inactive” in test [10]; “inactive” in test [11]; “inactive” in test [12]; “inactive” with TIMP1, TIMP1 (gene 7076). Further, the result in test [13], in test [14], in test [15], in [16], in test [17] and in test [18] was inactive.
As to `COP(=O)(O)OC`, the call in [18] was inactive.
Still for that read-out and setting: then `O=C(O)CF`, with “inactive”; and `O=P(OCC(Br)CBr)(OCC(Br)CBr)OCC(Br)CBr` (configuration not stated), with “inactive”.
For `CCC1(c2ccccc2)C(=O)N=C(O)NC1=O` (configuration not stated), the outcome in test [2], in test [3], in [4], in test [5], in [6] and in test [7] was inactive. In addition, the outcome is “inactive” in test [8]; “inactive” in test [9]; “inactive” in test [10]; “inactive” in test [11]; “inactive” in test [12]; “inactive” in the test with TIMP1, TIMP1 (gene 7076). Moreover, the outcome in [13], in test [14], in test [16], in [17] and in [18] was inactive. For the same molecule, in test [15], the half-maximal activity concentration (AC50) is 50 µM (active).
Take `Cc1ccc(O)cc1C`: the molecule was called inactive in [2], in test [3], in [4], in test [5], in test [6] and in test [8]. Besides, the outcome in [9] was “inactive”; in test [10], “inactive”; in [11], “inactive”; in test [12] it was “inactive”; in the test with TIMP1, TIMP1 (gene 7076) it was “inactive”; in test [13], “inactive”. The molecule was called inactive in [14], in test [15] and in test [16].
As to `O=c1ssc(Cl)c1Cl`, in test [18], the result was inactive.
